OPRM1-OPRD1 inv: inverse agonist of human OPRM1-OPRD1 heterodimerization | P35372+P41143 | cell-based MOR-DOR heterodimer luminescence, inverse agonism | inhibition, % at 9.3 µM | 340,000 compounds, 0.21% hits | AID 504357; in the data active = inhibition above about 22%, passing the limit was not always enough;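 also: 0% = cells with DMSO and 100% = wells without cells with DMSO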
HTR5A inv ag: inverse agonist of human HTR5A in OPRM1-OPRD1 counter-screen. P47898. HTR5A cell line, luminescence, inverse agonism. inhibition, % at 9.3 µM. 340,000 compounds, 0.083% hits; in the data active = inhibition mostly above about 23%, no sharp cut-off; inactive = mostly below about 18%;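 also: 0% = cells with DMSO and 100% = no-cell wells with DMSO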
Target sequence (P47898 whole entry, looked up): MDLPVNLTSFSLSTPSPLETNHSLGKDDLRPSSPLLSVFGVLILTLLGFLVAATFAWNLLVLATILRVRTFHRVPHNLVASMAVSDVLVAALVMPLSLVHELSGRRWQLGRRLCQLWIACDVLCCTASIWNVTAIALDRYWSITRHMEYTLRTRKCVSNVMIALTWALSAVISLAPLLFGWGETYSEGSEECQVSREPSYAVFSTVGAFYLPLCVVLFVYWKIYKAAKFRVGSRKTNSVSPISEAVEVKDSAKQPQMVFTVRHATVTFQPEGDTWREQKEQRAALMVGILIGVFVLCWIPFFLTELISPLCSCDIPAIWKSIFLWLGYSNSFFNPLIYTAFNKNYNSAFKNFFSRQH
OPRM1-OPRD1 ag: agonists of human mu-delta opioid receptor heterodimerization | P35372+P41143 | cells, OPRM1-OPRD1 heterodimerization, luminescence | activation, % at 9.3 µM | 340,000 compounds, 0.3% hits | AID 504326; in the data active = activation above about 18%;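 also: 0% = vehicle-treated cells and 100% = reference agonist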
HTR5A ag: HTR5A agonism, opioid heterodimer counter-screen. activation, % at 9.3 µM. 340,000 compounds, 0.61% hits. HTR5A agonist assay, luminescence, cell-based; in the data active = activation mostly above about 9.5%, no sharp cut-off; inactive = mostly below about 7.6%;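 also: 0% = cells with vehicle only and 100% = reference agonist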
OPRM1-D1 inv cf: confirmation of human OPRM1-OPRD1 heterodimerization inverse agonists. shares compounds with OPRM1-OPRD1 inv. cells expressing OPRM1/OPRD1 heterodimer, luminescence. inhibition, % at 9.3 µM. 580 compounds, 20% hits; in the data active = inhibition above about 32%;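 also: 0% = cells with DMSO and 100% = wells lacking cells with DMSO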
HTR5A inv count: inverse agonist of human HTR5A in OPRM1-OPRD1 counter-screen | shares compounds with OPRM1-OPRD1 inv | HTR5A-expressing cells, luminescence, inverse agonism | inhibition, % at 9.3 µM | 580 tested, under 10 active; call rule not given here;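 also: 0% = cells with DMSO and 100% = no-cell wells with DMSO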
Numbers without * were called inactive. In the library only some 1.1% were active in any assay of this set; here they are far more common.

For CC1CCCCN1CCNC(=O)C1CCN(S(=O)(=O)N2CCCCC2)CC1 (centres undefined) the results were OPRM1-OPRD1 inv 13*, HTR5A inv ag -18, OPRM1-OPRD1 ag -2, HTR5A ag 8, OPRM1-D1 inv cf -156 and HTR5A inv count -19.
C[C@@H]1COC(=O)[C@@H](CC(=O)OC(C)(C)C)C/C=C\C[C@@H](CC(=O)N[C@H](CO)Cc2ccccc2)C(=O)N1 was read as OPRM1-OPRD1 inv 8, HTR5A inv ag 11, OPRM1-OPRD1 ag -1 and HTR5A ag -4.
ON=C(CCc1ccccc1)CCc1ccccc1 was read as OPRM1-OPRD1 inv -55, HTR5A inv ag -11, OPRM1-OPRD1 ag 10 and HTR5A ag 3.
COc1ccc2c(c1)C(=O)C(=O)N2CCS(=O)(=O)c1ccccc1 was read as OPRM1-OPRD1 inv 70*, HTR5A inv ag 26, OPRM1-OPRD1 ag -13, HTR5A ag -5, OPRM1-D1 inv cf 23 and HTR5A inv count 0.
For Cc1ccc2[nH]c(O)c(N=Nc3ccccc3C)c2c1 the results were OPRM1-OPRD1 inv 32*, HTR5A inv ag 1, OPRM1-OPRD1 ag -5, HTR5A ag 3, OPRM1-D1 inv cf 4 and HTR5A inv count 4.
`Cc1cc(C)nc(NNS(=O)(=O)c2c(F)cc(F)cc2Br)n1` gave OPRM1-OPRD1 inv 31*, HTR5A inv ag -7, OPRM1-OPRD1 ag -8, HTR5A ag 3, OPRM1-D1 inv cf -93 and HTR5A inv count -37.
Fc1ccccc1/C=N/NC(=S)Nc1ccc(Cl)cc1Cl was read as OPRM1-OPRD1 inv 19, HTR5A inv ag 17, OPRM1-OPRD1 ag -4 and HTR5A ag 1.
CN(C)CC1C2CCC(C2)C1O (centres undefined) was read as OPRM1-OPRD1 inv 13, HTR5A inv ag 4, OPRM1-OPRD1 ag -3 and HTR5A ag -1.
Screening COc1ccc2c(c1)C(=O)C(=O)N2 returned OPRM1-OPRD1 inv 63*, HTR5A inv ag 31*, OPRM1-OPRD1 ag -12, HTR5A ag -9, OPRM1-D1 inv cf -45 and HTR5A inv count -108.
C[C@H](O)c1[nH]c2cc(F)ccc2c1[C@H](C)O was read as OPRM1-OPRD1 inv 10, HTR5A inv ag -19, OPRM1-OPRD1 ag -2 and HTR5A ag 2.
Screening Cn1c(=O)[nH]c(=O)c2c1nc(N1CCNCC1)n2Cc1cccc2ccccc12 returned OPRM1-OPRD1 inv 38*, HTR5A inv ag 15, OPRM1-OPRD1 ag -7, HTR5A ag -8, OPRM1-D1 inv cf -57 and HTR5A inv count -24.
N=c1sccn1CC(=O)Nc1cccc(S(=O)(=O)N2CCCCCC2)c1 was read as OPRM1-OPRD1 inv 3, HTR5A inv ag 20, OPRM1-OPRD1 ag 0 and HTR5A ag -7.
Screening CN1C(=O)C(O)(CC(=O)c2ccccn2)c2cc(Br)ccc21 (centres undefined) returned OPRM1-OPRD1 inv 74*, HTR5A inv ag 17, OPRM1-OPRD1 ag -13, HTR5A ag 3, OPRM1-D1 inv cf inactive and HTR5A inv count -11.
For CC(=O)c1ccc(NC(=O)CCC(=O)OCC(=O)c2cccc([N+](=O)[O-])c2)cc1 the results were OPRM1-OPRD1 inv 61*, HTR5A inv ag 10, OPRM1-OPRD1 ag -7, HTR5A ag -5, OPRM1-D1 inv cf 51* and HTR5A inv count 14.
O=C1c2ccccc2-c2c1nc1c([n+]2[O-])CCCC1 was read as OPRM1-OPRD1 inv 93*, HTR5A inv ag 18, OPRM1-OPRD1 ag -16, HTR5A ag -10, OPRM1-D1 inv cf 22 and HTR5A inv count 1.
Screening O=C(CN1CCOCC1)N1CCOCC1 returned OPRM1-OPRD1 inv 22, HTR5A inv ag -20, OPRM1-OPRD1 ag -5 and HTR5A ag 5.
Screening COC(=O)c1ccc(C)c(-n2c(=O)n(Cc3ccccc3)c(=O)c3[nH]cnc32)c1 returned OPRM1-OPRD1 inv 52*, HTR5A inv ag 24, OPRM1-OPRD1 ag -12, HTR5A ag -7, OPRM1-D1 inv cf -46 and HTR5A inv count 9.
`O=C(Nc1cc(Cl)ccc1-n1cncn1)C1CC1` gave OPRM1-OPRD1 inv -31, HTR5A inv ag 0, OPRM1-OPRD1 ag 5 and HTR5A ag -4.
O=c1[nH]c2cc([N+](=O)[O-])ccc2c2ccccc12 was read as OPRM1-OPRD1 inv -27, HTR5A inv ag -8, OPRM1-OPRD1 ag 5 and HTR5A ag 2.
CC1(c2nnc(-c3ccccc3)o2)CC(c2ccc([N+](=O)[O-])cc2)=NO1 (centres undefined) was read as OPRM1-OPRD1 inv -5, HTR5A inv ag -11, OPRM1-OPRD1 ag 1 and HTR5A ag 3.
Cn1c(N=Nc2ccccc2)nc2ccccc21 was read as OPRM1-OPRD1 inv 43*, HTR5A inv ag -17, OPRM1-OPRD1 ag -10, HTR5A ag 7, OPRM1-D1 inv cf -25 and HTR5A inv count -13.

Source: PubChem
